Compound activity (PubChem BioAssay)
A selection: hits, their analogues and other compounds. The true share with any hit is near 3.1%.
ALOX15B inhib: qHTS Assay for Inhibitors of 15-hLO-2 (15-human lipoxygenase 2); Polyunsaturated fatty acid lipoxygenase ALOX15B (Homo sapiens), O15296; purified 15hLO-2, xylenol orange hydroperoxide absorbance; Potency, µM (series often up to 57.1 µM), for inactives: top-dose activity change, negative = inhibition, actives largely listed as inhibitors; actives 0.56% (n = 110,000); AID 881, 2007; note: potency is the fitted concentration of half-maximal effect; nearly all actives have a fitted effect of over 60% in size
Target sequence (O15296 whole entry, looked up): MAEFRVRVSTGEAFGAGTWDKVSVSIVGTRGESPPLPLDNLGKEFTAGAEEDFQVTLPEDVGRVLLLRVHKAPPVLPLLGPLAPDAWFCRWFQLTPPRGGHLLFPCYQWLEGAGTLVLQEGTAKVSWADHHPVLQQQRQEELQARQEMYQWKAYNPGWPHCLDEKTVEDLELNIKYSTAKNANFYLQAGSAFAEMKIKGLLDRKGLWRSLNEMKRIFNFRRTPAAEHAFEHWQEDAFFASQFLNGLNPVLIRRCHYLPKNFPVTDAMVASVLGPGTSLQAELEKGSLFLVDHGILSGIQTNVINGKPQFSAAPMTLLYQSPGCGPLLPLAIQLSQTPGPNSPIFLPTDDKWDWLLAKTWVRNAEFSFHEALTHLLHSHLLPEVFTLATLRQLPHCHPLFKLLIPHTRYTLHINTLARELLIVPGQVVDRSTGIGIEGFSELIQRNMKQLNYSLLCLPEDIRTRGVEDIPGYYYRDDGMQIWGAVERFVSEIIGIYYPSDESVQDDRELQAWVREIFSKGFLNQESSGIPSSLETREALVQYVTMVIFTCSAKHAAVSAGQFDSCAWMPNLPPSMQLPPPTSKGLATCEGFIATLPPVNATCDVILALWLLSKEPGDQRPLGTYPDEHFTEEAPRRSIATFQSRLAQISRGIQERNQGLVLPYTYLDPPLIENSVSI
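Purified human 15hLO-2 (50 nM final) preincubated with compounds 15 min at room temperature in 25 mM Hepes pH 7.5, 0.01% Triton X-100, then 45 uM arachidonic acid added for 90 min; hydroperoxide detected via ferrous/xylenol orange, 573/405 nm absorbance ratio.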
12-hLO inh: qHTS Assay for Inhibitors of 12-hLO (12-human lipoxygenase); Polyunsaturated fatty acid lipoxygenase ALOX12 (Homo sapiens), P18054; purified 12-hLO, xylenol orange hydroperoxide absorbance; Potency, µM (titrated, usually from 57.1 µM), inactives show at the highest dose activity change, negative = inhibition, usual class: inhibitors; actives 0.12% (n = 150,000); note: potency is the fitted concentration of half-maximal effect; nearly all actives have a fitted effect of over 55% in size
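Hydroperoxide output read as Fe(III)-xylenol orange absorbance, 573-to-405 nm ratio, after 30 min reaction with 40 uM arachidonic acid. Enzyme: 150 nM purified human 12hLO, 15 min compound preincubation; 25 mM Hepes pH 7.0, room temperature.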
PNC assembly inh: High Content Assay for Compounds that inhibit the Assembly of the Perinucleolar Compartment | AID 2417, 2010 | PC3M PTB-GFP, PNC prevalence imaging, 16 h; hits give low values | actives 3.1% (n = 140,000) | activity change (PNC), negative = inhibition, % at 10 µM;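 active = readout at or below -70, meaning at least 70% loss of cells showing the perinucleolar compartment, a nuclear body marking cancer cells; inconclusive = readout between -30 and a set limit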;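 note: plate controls were DMSO wells for no effect and camptothecin positive control wells for full effect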
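PC3M cells stably expressing PTB-GFP, 750–1000 cells/well, treated 16 h at 37 °C with compound (23 nl of library stock), in duplicate. After paraformaldehyde fixation and Hoechst stain, imaged at 20x; PNC prevalence scored by image analysis.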
* marks the source's active call; other numbers are inactive results; ? = inconclusive; . = no result given; [ ] = dose if it differs, or a comment. Unless noted, calls come from the whole dose curve; as a rule, active = well fitted curve in the direction sought with a large enough effect; inconclusive = small, poorly fitted or top-dose-only effect, or another doubt; inactive = no such curve, though single readings can be large; an effect the other way counts as inactive or inconclusive. Unless noted, % is set by controls: 0 for no effect and ±100 for the full control effect.

SMILES	ALOX15B inhib	12-hLO inh	PNC assembly inh
COC(=O)C1=C(C(=O)OC)[C@@H]2N(C)c3ccccc3[C@@]23C[C@@H](C(=O)OC)N(S(=O)(=O)c2ccc(C(F)(F)F)cc2)C3=N1	.	-0.5%[11.4 µM]	.
OCCNCCCOc1cccc(Cl)c1Cl	40.6%	1.4%	.
CCCN1C[C@@H](CSC)C[C@H]2c3cccc4[nH]cc(c34)C[C@@H]21	19.2%	-6.2%	.
CCCCC(=O)Nc1nnc(C)s1	-5.8%	-1.4%	55.7
COCCN1CC(O)=C(c2nc3ccccc3c(=O)[nH]2)C1=N	.	-2.0%	-100.0*
CCCS(=O)(=O)N1CCN(C(=O)COc2ccccc2)CC1	0.3%	5.8%	?
O=C(O)/C=C\c1ccc(O)c(O)c1	-2.9%[25.6 µM]	4.3%[25.6 µM]	.
Cc1nc2ncnn2c(N2CCC(C(=O)NC3CCCC3)CC2)c1Cc1ccccc1	-1.0%	-1.0%	42.1
C=C1C(CCl)(CCl)C2(Cl)C(Cl)C(Cl)C1(Cl)C2(Cl)Cl (centres undefined)	-5.8%	-8.2%	.
CN(C)c1ncc2nc(-c3ccccc3)c(=O)n(Cc3ccc(F)cc3)c2n1	-5.9%	.	.
COC(=O)Cc1[nH]n(-c2nc3ccccc3s2)c(=O)c1C(C)=O	-1.0%	8.8%	-18.6
CCCC[S@@](=N)(=O)CC[C@@H](N)C(=O)O	14.9%	-7.3%	.
OCc1ccc(-c2ccc(-c3ccc(CO)s3)o2)s1	?	-2.8%[0.00818 µM]	.
CCNC(=O)c1ccc(CSc2ccc(Cl)cc2)cc1	.	-3.7%	-109.0*
COc1ccc(-n2ncc3c(SCC(=O)N4CCN(c5ccccc5OC)CC4)ncnc32)cc1	.	4.5%	-118.9*
CCCCN(C(=O)CNC(=O)c1ccco1)C(C(=O)NC1CCCCC1)c1ccc(OC)cc1OC (centres undefined)	1.2%	0.1%	0.2
CCOC(=O)c1cc(CC)sc1NC(=O)c1cc([N+](=O)[O-])ccc1N1CCOCC1	6.9%	-0.5%	-83.9*
Cn1c(SCC(=O)Nc2ccc3cn[nH]c3c2)nnc1-c1cnccn1	2.2%	-3.6%	-100.0*
CNc1ncncc1-c1c(C)noc1C	2.7%	.	.
OC[C@@H]1O[C@@H](n2cnc3c(NC4CCCC4)ncnc32)[C@H](O)[C@H]1O	15.1%	-3.8%	.
Cc1noc(C)c1CSc1nc2ccccc2s1	1.0%[2.29 µM]	0.9%	32.2
CCOC(=O)c1[nH]c2c(c1C)C(=O)CC(c1ccc(OCC)c(OC)c1)C2 (centres undefined)	10.0%	1.9%	-5.8
Cc1cc(NS(=O)(=O)c2ccc(NC(=O)C(CC(C)C)N3C(=O)c4ccccc4C3=O)cc2)nc(C)n1 (centres undefined)	2.5%	-6.9%	9.9
O=C(Nc1cccc(O)c1)c1ccc(Br)cc1	-2.2%	-5.5%	-127.9*
CN(C)S(=O)(=O)c1ccc2[nH]cc(/C=C/c3nc4ccccc4c(=O)n3-c3ccccc3)c2c1	-9.7%	0.7%	-80.1*
SMILES	ALOX15B inhib	12-hLO inh	PNC assembly inh
Cc1cccc(CN2CCC(CNC(=O)CCNC(=O)Cn3ccc4ccccc4c3=O)CC2)c1	10.8%	0.6%	?
CCCC(=O)NCCc1cc2ccc(OC)cc2[nH]c1=O	4.2%	-0.8%	-7.1
COC(=O)c1ccccc1NC(=O)C1CCCN(S(=O)(=O)c2ccc(F)cc2)C1 (centres undefined)	-0.4%	8.1%	-89.1*
O=C(Nc1c(C(=O)O)[nH]c2ccccc12)NC1CCCCC1	?	-5.1%	-100.0*
O=C(O)COc1ccc(/C=N/n2c(COc3ccccc3)nc3ccccc3c2=O)cc1	.	-0.6%	-115.2*
O=C(N/N=C\c1cccc(O)c1)c1ccncc1	-5.6%[11.4 µM]	2.9%[11.4 µM]	.
O=c1c2ccccc2sn1-c1ccccc1	1.26µM*	12.6µM*	-11.9
C=C1C(=O)OC2C[C@@]3(C)CCCC(=C)[C@@H]3CC12 (some centres undefined)	-2.5%	1.1%	.
C=C[C@](C)(O)CCC=C(C)C	6.6%	-1.1%	.
CC(C)C[C@@H](CC(=O)N[C@H](CC(=O)N[C@@H]1CCNC[C@H]1C(=O)N[C@H](CC(=O)N[C@@H](CCC(=O)O)CC(=O)O)Cc1ccccc1)C(C)C)NC(=O)[C@@H]1CCCC[C@H]1N	.	-4.7%	.
CCOCCCN(Cc1ccco1)C(=O)c1cc2c(=O)[nH]c3ccc(C)cc3c2s1	1.2%	-5.4%	-85.0*
COc1ccc(OCC(=O)N/N=C/C=C/c2ccccc2)cc1	.	-2.5%	-115.1*
CCCCC(CC)COCCCN (centres undefined)	7.1%	-6.0%	.
COC(=O)c1ccc(C(NC(=O)OCc2ccccc2)/C(C)=C/[C@@H](C)C(=O)N(C)Cc2cccnc2)cc1 (some centres undefined)	28.0%	5.8%	.
CC(C)(C)n1nnnc1C(c1ccc(Cl)cc1)N1CCCc2ccccc21 (centres undefined)	-5.7%	-5.5%	-88.3*
CCOc1ccc2nc(C)cc(C(=O)O)c2c1	-2.9%	2.8%	-5.0
COc1nn(CC(=O)N2N=C(C(F)F)CC2(O)C(F)F)cc1[N+](=O)[O-] (centres undefined)	.	0.4%	-89.6*
Oc1cccc(NC(=S)Nc2cccnc2)c1	.	0.8%	-87.6*
CC(C)(C)Cn1nc(-c2ccc(Cl)cc2)c2c(N)ncnc21	19.1%	-0.8%	.
Nc1c(-c2ccc(Cl)cc2)cnc2ncnn12	13.2%	-0.1%	-109.4*
C=CC1=C2C=C(C3CC3)N(CCOC)C=C2C(=O)C(C)(OC(=O)c2ccco2)C1=O (centres undefined)	.	0.4%[11.4 µM]	.
O=C(c1csnn1)N1CCC2(CCCN(C(c3ccccc3)c3ccccc3)C2)CC1	0.2%	-0.5%	.
CC1CC[C@@]23CCC4(C)[C@@]5(C)CCC6C(C)(C)C(=O)CC[C@@]6(C)C5C=C[C@@]4(OC2=O)C3C1C (some centres undefined)	-11.1%	2.4%	.
Cc1cc2ncc(-c3ccc(Cl)cc3)c(N)n2n1	7.1%	1.1%	-108.4*
O=C1NC2=C(CCc3ccccc32)C(c2ccccc2)N1 (centres undefined)	.	-4.0%	-113.4*
SMILES	ALOX15B inhib	12-hLO inh	PNC assembly inh
O=C(O)c1ccccc1Nc1ccccc1C(=O)O	-4.0%	4.8%	?
COc1ccc(NC(=O)CSc2nc3ccccc3c3nc4ccccc4n23)cc1	.	-0.8%	34.1
COc1ccc(CCN(C)CCCOc2ccc(S(=O)(=O)c3[nH]c4ccccc4c3C(C)C)cc2)cc1OC	3.3%	-2.0%	.
Cc1cc(-c2csc(N)n2)c(C)n1CCc1ccccc1	17.3%	-18.6%	-107.7*
c1csc(CNc2ncncc2-c2ccc3c(c2)OCO3)c1	4.0%	1.6%	.
Oc1cc(O)cc(/C=C\c2ccc(O)c(O)c2)c1	3.16µM*	?	.
NS(=O)(=O)c1ccc(S(=O)(=O)N2CCCC2)cc1	-0.8%	4.5%	?
Cc1ccccc1NS(=O)(=O)c1ccc(NC(=O)CSCc2ccc(Br)cc2)cc1	-6.4%	-4.0%	-99.4*
CCC1=C2CC[C@H]3C(=O)N(C)C(=O)[C@H]3[C@H]2[C@@]2(C)C(=O)N(CC3CC3)C(=O)N2C1=O	10.5%	-2.9%	.
C[C@H]1[C@H](C)CC[C@]2(C(=O)O)CC[C@]3(C)C(=CCC4[C@@]5(C)C[C@@H](O)[C@H](O)[C@@](C)(CO)[C@@H]5CC[C@]43C)[C@H]12 (some centres undefined)	10.7%	-0.6%	.
